Experimental data reported in PubChem BioAssay AID1159580 (chemical genetic matrix, 2015).
Out of some 5,500 compounds screened, about 2,000 (36%) were called active. Roughly 18% stayed inconclusive and do not appear here. Cut-off read from the data, not from the text of the source: active = normalized growth mostly below about 0.91 (no sharp cut-off); inconclusive = no clear call, values can overlap the other calls; inactive = mostly above about 0.92. This is one part of the list.

Assay: chemical genetic growth profiling, strain panel (AID 1159580);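 note: tested at 20 µM; growth read once vehicle control cultures reached saturation at 30 °C; 1 = growth at the plate median or of vehicle wells; lower values mean less growth of the strain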
Details: S. cerevisiae deletion strains, growth OD

Measured: normalized growth

C(=C\c1ccccc1)/CN1CCN(C(c2ccccc2)c2ccccc2)CC1
inactive: locus YAL040C, strain CLN3, active compounds read low 0.995 | locus YCL061C, strain MRC1 (second series), active compounds read low 0.992 | locus YMR307W, strain GAS1, active compounds read low 0.998 | locus YNL153C, strain GIM3, active compounds read low 0.851 | locus YNL197C, strain WHI3, active compounds read low 1.11 | locus YNL224C, strain SQS1, active compounds read low 1.02 | locus YOR083W, strain WHI5 (second series), active compounds read low 0.99 | locus YPL055C, strain LGE1, active compounds read low 1
active: locus YER002W, strain NOP16, active compounds read low 1.09 [resistant]
